PubChem BioAssay AID652017 (The Scripps Research Institute Molecular Screening Center, 2013)
Screen size: about 370,000 compounds; about 3,800 (1%) were called active. Only a selection was taken, and actives are over-represented in it overall. A number with no mark means an inactive call. Rule as the data show it: active = activation above about 7.8%; inactive = the rest.

Test: SMARCA2 (BRM) function activators, primary screen, cell-based, luminescence, high throughput (AID 652017);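 also: 0% = vehicle wells and 100% = reference activator wells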
Details: MG213 cells, MMTV-luciferase reporter, dexamethasone, overnight; at 9.1 µM; stronger effect = higher value

In the case of `CCN(CC)CCNC(=O)c1ccc(NC(=O)c2cc(-c3ccncc3)nc3ccccc23)cc1`, the activation is reported as 8.42% (active).
For `O=C1/C(=C\c2ccc([N+](=O)[O-])cc2)CS(=O)(=O)C/C1=C/c1ccc([N+](=O)[O-])cc1`, the activation was 16.5% (active).
For `Cc1cccc(CSc2ccc(-c3cccs3)nn2)c1`, the activation was 9.78% (active).
With `Cc1ccc(NC(=O)c2cc3ccccc3o2)cc1` the activation was 8.36% (active).
With `COc1ccc(S(=O)(=O)NC(C)C(=O)N2CCCCCC2)cc1` (stereo not given) the activation was 8.03% (active).
For `CC(=O)c1ccc(NC(=O)c2sc3nc4n(c(=O)c3c2C)CCCCC4)cc1`, the activation was 9.72% (active).
For `O=c1c2c(nc3n1CCCCC3)sc1c(O)cccc12`, the activation was 10.3% (active).
With `O=C(Nc1cc(=O)[nH]c2ncnn12)c1ccccc1Cl` the activation was 8.25% (active).
With `COc1c(O)cc2oc(-c3ccc(O)c(O)c3)cc(=O)c2c1O` the activation was 8.25% (active).
With `Cc1nn(Cc2ccc(F)cc2)c(C)c1NC(=O)c1cccnc1Cl` the activation was 11.7% (active).

First: CCN(CC)CCNC(=O)c1ccc(NC(=O)c2c(F)cccc2Cl)cc1
Second: CCN(CC)CCOC(=O)c1ccc(NC(=O)CNC(=O)c2ccccc2)cc1
The activation of the first is higher: -0.88% for the first, -3.5% for the second.

First: O=C1Nc2ccccc2OC1CC(=O)N1CCCCCCC1 (stereo not given)
Second: COc1ccc(N2CC(C(=O)N[C@@H](C)C(=O)N3CCCCC3)CC2=O)cc1 (stereo not given in full)
The activation of the first is lower: 0.95% for the first, 1.33% for the second.

Going from `COc1ccc(-c2ccc3nnc(SCC(=O)Nc4ccc(NC(C)=O)cc4)n3n2)cc1` to `COc1ccc(-n2c(SCC(=O)Nc3ccc4cn[nH]c4c3)nnc2-c2cccnc2)cc1`, the activation rises from -0.74% to 6.71%.

First: O=[N+]([O-])c1ccc(CN2CC(N3CC=CC3)CS2(=O)=O)cc1 (stereo not given)
Second: O=C(NC1CCCC1)C1CSCCS(=O)(=O)N1Cc1ccccc1 (stereo not given)
The activation of the first is lower: -2.21% for the first, -0.49% for the second.

Going from `C[C@H](C(=O)N(C)c1ccccc1)[C@@H](O)c1ccc2ccccc2c1` to `O=C(Nc1ccc2sc3ccccc3c(=O)c2c1)c1ccccc1Cl`, the activation rises from -2.92% to 5.49%.

First: CCCCCCNS(=O)(=O)c1ccccc1Br
Second: COc1ccc(CCNC(=O)CCNS(=O)(=O)c2cc(Br)cnc2N)cc1OC
The activation of the first is higher: -0.14% for the first, -1.13% for the second.

First: c1csc(-c2nnc(SCc3nc4ccccc4[nH]3)o2)c1
Second: CC(C)(C)c1ccc(CSc2nnc(-c3cccs3)o2)cc1
The activation of the first is higher: -0.75% for the first, -1.53% for the second.

Going from `O=C(CSc1ccc(-c2cccs2)nn1)Nc1ccccc1F` to `COc1ccc(-n2c(SCC(=O)Nc3ccccc3-c3ccccc3)nnc2-c2cccnc2)cc1`, the activation falls from -0.22% to -4.88%.

First: Cc1ccc(OCc2nnc(SC/C=C/c3ccccc3)n2Cc2ccco2)cc1
Second: COc1ccc(Cn2cc(CN3[C@@H](CC(C)C)COc4cc(Br)ccc4S3(=O)=O)nn2)cc1
The activation of the first is lower: -4.07% for the first, 0.39% for the second.

Compared with `Cc1cccc(-n2nc3c(c2NC(=O)c2cc4ccccc4o2)CS(=O)(=O)C3)c1`, `CC(OC(=O)c1cc2ccccc2o1)C(=O)Nc1ccc(N2CCOCC2)cc1` (stereo not given) is lower in activation: -1.69% for the first, -1.72% for the second.

First: O=C(Nc1ccccc1)N1CCN(Cc2nc3ccccc3c(=O)[nH]2)CC1
Second: O=C(Cn1[nH]c(=O)c2ccccc2c1=O)Nc1cccc(-c2nnc3n2CCCCC3)c1
The activation of the first is lower: -4.04% for the first, -0.49% for the second.

Going from `COC(=O)c1cc(S(=O)(=O)N2CCN(c3ccccc3C)CC2)cn1C` to `O=C(C1CCCN1S(=O)(=O)c1ccccc1)N1CCc2ccccc2C1` (stereo not given), the activation rises from -6.95% to -4.12%.

Compared with `CCCCOCCCNC(=O)C[C@H]1C[C@@]2(C(=O)OC)C(=C[C@H](C(C)(C)C)O[C@@H]2C)N(CCc2ccc(OC)c(OC)c2)C1=O`, `COC(=O)[C@]12C[C@H](CC(=O)NCCCN3CCCC3=O)C(=O)N(CCc3ccc(OC)c(OC)c3)C1=C[C@H](COCc1ccccc1)O[C@@H]2C` is lower in activation: -1.39% for the first, -2.89% for the second.

Compared with `Nc1[nH]c(/C=C2/CCCCC2n2[nH]c(=O)n(-c3ccccc3)c2=O)c(Cc2ccccc2)[n+]1Cc1ccccc1` (stereo not given), `CCCCOCCCNC(=O)C[C@H]1C[C@@]2(C(=O)OC)C(=C[C@H](COCc3ccccc3)O[C@@H]2C)N(Cc2cccc3ccccc23)C1=O` is higher in activation: -4.04% for the first, -2.77% for the second.

First: COc1ccc(CNS(=O)(=O)c2ccc(NC(=O)N3CCCCC3)cc2)cc1
Second: CCOC(=O)[C@]12CCCC=C1N(Cc1ccc(OC)cc1)C(=O)[C@@H]2CC(=O)NCc1cccs1
The activation of the first is lower: -3.18% for the first, -2.09% for the second.

First: COCC(=O)N[C@@H]1C[C@@H]2O[C@@H](CO)CC[C@@H]2O[C@@H]1CCc1ccc(-c2ccccc2)cc1
Second: CC(=O)c1cc(CN2CCC(n3nccc3NC(=O)c3ccccc3Cl)CC2)cs1
The activation of the first is higher: 0.63% for the first, -2.24% for the second.

Compared with `CC1CCN(C(=O)c2ccc3c(=O)n4c(nc3c2)CCCCC4)CC1`, `O=C(Nc1ccc2nc3n(c(=O)c2c1)CCCC3)c1ccc(Cl)nc1` is lower in activation: -1.07% for the first, -1.5% for the second.

Going from `Cc1c(C(=O)Nc2cccc(-c3nnc4n3CCCCC4)c2)oc2ccccc12` to `Cc1nn(Cc2ccc(F)cc2)c(C)c1NC(=O)c1noc2c1CCc1ccccc1-2`, the activation falls from -1.34% to -4.67%.

Going from `COc1cccc(CNC(=O)CNS(=O)(=O)c2ccc3nc(C)sc3c2)c1OC` to `Cc1cc(Br)ccc1NC(=O)CCCOc1cc(=O)n(C)c2ccccc12`, the activation falls from -2.54% to -2.55%.

Going from `Cc1cc(C)cc(NC(=O)N2CCC(N(C)CCC(C)C)CC2)c1` to `Cc1ccc(C(=O)C2CCN(CC(=O)NCCC(C)C)CC2)cc1`, the activation rises from -3.63% to -3.11%.

Compared with `COC(=O)c1cccc(Cn2ccc3ccc(-c4ccc5ccn(C(=O)c6ccccc6C)c5c4)cc32)c1`, `C/C(Cn1nnc2ccccc21)=N\OC(=O)c1cc(F)c(F)cc1Cl` is higher in activation: -2.21% for the first, -0.31% for the second.

Compared with `COc1ncnc2c1ncn2CCCNCCN1CCOCC1`, `Cc1nn(Cc2ccc(Cl)c(Cl)c2)c(C)c1NC(=O)c1cc(C2CC2)on1` is lower in activation: -1.94% for the first, -4.98% for the second.

Work on `OC(CCl)CCl` yielded an activation of -4.79%.
